Assay outcomes from PubChem.
The full list was thinned out, with hits kept by preference.
Shiga toxin inh – blocks Shiga toxin action in Vero cells. AID 2315. Vero cells, Shiga toxin protein synthesis inhibition reporter. 9.2% of 290,000 active. inhibition, % at 38.7 µM; in the data active means inhibition mostly above about 28%, no sharp cut-off; inactive means mostly below about 43%; further: 0% is about no effect
FBPA Giardia inh – blocks Giardia fructose-bisphosphate aldolase activity; Potency, µM (series often up to 59.6 µM), for inactives: top-dose activity, negative = inhibition, hits mostly inhibitors; 0.71% of 290,000 active; purified Giardia FBPA; further: potency means the concentration at half of the fitted maximal effect; on the % scale 0 is the no-effect control and ±100 the full control effect; nearly all actives have a fitted effect of over 55% in size
Target sequence (A8B2U2 whole entry, looked up): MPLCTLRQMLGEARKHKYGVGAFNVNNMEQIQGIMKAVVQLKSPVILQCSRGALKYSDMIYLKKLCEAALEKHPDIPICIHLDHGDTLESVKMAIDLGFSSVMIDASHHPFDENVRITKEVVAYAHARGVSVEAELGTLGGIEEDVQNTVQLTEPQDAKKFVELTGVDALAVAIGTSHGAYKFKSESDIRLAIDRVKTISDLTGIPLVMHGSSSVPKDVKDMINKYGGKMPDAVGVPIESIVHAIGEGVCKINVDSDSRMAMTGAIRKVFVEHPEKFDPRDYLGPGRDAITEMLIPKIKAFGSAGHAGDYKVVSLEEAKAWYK
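40 nM FBPA preincubated 10 min at RT with compound (up to 57.5 uM final), then substrate plus GAPDH/TPI/NAD/arsenate coupling and diaphorase/resazurin added. Fluorescence read after 20 min at RT, 525/598 nm.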
TbPYK inhibitor – inhibitors of Trypanosoma brucei pyruvate kinase. Q57TT1. TbPYK enzyme, Kinase-Glo Plus ATP luminescence, 45 min. Potency, µM (doses to about 76.8 µM), for the others: at the highest dose activity, negative = inhibition, usual class: inhibitors. 0.12% of 410,000 active. AID 624173; further: potency means the concentration at half of the fitted maximal effect; on the % scale 0 is the no-effect control and ±100 the full control effect; nearly all actives have a fitted effect of over 50% in size
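TbPYK + substrate in 50 mM TEA pH 7.2, 100 mM KCl, 10 mM MgCl2, 0.05% BSA, 0.01% Tween-20; cpd pinned; ADP 130 uM final; 45 min RT; Kinase-Glo Plus 10 min; luminescence endpoint.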
CHX counter – counter-screen for Shiga toxin inhibitors: cycloheximide protein synthesis inhibition; AID 2314; cell reporter, cycloheximide protein synthesis inhibition counterscreen; max response, %; 12% of 300,000 active; in the data active means max response mostly above about 13%, no sharp cut-off; inactive means mostly below about 14%; further: read at 38.3 µM for the half of the compounds with a filed dose; 0% is about no effect
LmPK inhibitor – inhibitors of Leishmania mexicana pyruvate kinase. Q27686. purified LmPK, Kinase-Glo ATP luminescence, 1 h. Potency, µM (highest dose often 57.5 µM), for inactives: at the top dose activity change, negative = inhibition, usual class: inhibitors. 0.37% of 290,000 active. AID 1721; further: potency means the concentration at half of the fitted maximal effect; on the % scale 0 is the no-effect control and ±100 the full control effect
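qHTS format; LmPK 0.1 nM; substrates PEP 0.5 mM and ADP 0.1 mM. One-hour room-temperature incubation, then coupled luciferase luminescence; 0.5 nM enzyme wells mark activation.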
Sm TGR inh – inhibitors of Schistosoma mansoni thioredoxin glutathione reductase. Q962Y6. purified TGR, DTNB reduction, TNB absorbance 405 nm. 3% of 360,000 active. Potency, µM (titrated, usually from 114 µM), for the others: top-dose activity change, negative = inhibition, most hits filed as inhibitors; further: potency means the concentration at half of the fitted maximal effect; on the % scale 0 is the no-effect control and ±100 the full control effect; nearly all actives have a fitted effect of over 60% in size
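First, TGR (20 nM dispensed) and NADPH were mixed with compound. Second, a 15 min room-temperature incubation followed. Third, further NADPH and then DTNB were added to start the reaction. Finally, TNB absorbance was monitored kinetically.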
The depositor's hits bear a star; ? = inconclusive; . = no result shown; [ ] = remark or other dose. Unless noted, the call rests on the fitted dose curve; in most records, active means well fitted curve in the direction sought with a large enough effect; inconclusive means small, poorly fitted or top-dose-only effect, or another doubt; inactive means no such curve, though single readings can be large; an effect the other way counts as inactive or inconclusive.

SMILES	Shiga toxin inh	FBPA Giardia inh	TbPYK inhibitor	CHX counter	LmPK inhibitor	Sm TGR inh
O=C(Nc1ccccc1NC(=O)c1csnn1)c1csnn1	-8	-28%	-7%	2	3%	-3%
O=C(Oc1ccc(Cl)c2cccnc12)c1cccnc1	31	9%	-2%	-3	0%	40µM*
CCOc1ccc(-c2ccc(NS(=O)(=O)c3cc(C)c(C)cc3C)cc2)nn1	.	.	0%	.	.	6%
O=C(CNC(=O)c1ccc(F)cc1)NCc1ccc(Cl)cc1	-6	0%	15%	0	1%	-1%
CCOc1cc(CNc2ccccc2SC)ccc1O	-9	?	.	23	-8%	8.9µM*
Cc1ccc(Nc2nc3ccccc3n3cnnc23)cc1C	31*	-6%	-1%	37*	3%	1%
CCc1ccccc1NC(=O)Nc1ccsc1C(=O)OC	28	6%	0%	13	6%	1%
O=C(/C=C\N1CCOCC1)c1ccc(Br)cc1	34*	-5%	6%	27*	0%	16µM*
c1ccc(-c2ccc(-c3ccccn3)s2)nc1	132*	-7%	-3%	45*	?	9%
O=C(NCCC1CCCC1)C1CCC(=O)N(CCCN2CCCC2=O)C1 (stereo not drawn)	-6	5%	0%	-2	1%	-11%
CCC(=O)NC(=S)Nc1ccc2oc(-c3ccc(OC)cc3)nc2c1	24	8%	0%	15	-1%	33%
O=c1[nH][nH]c2c(N=Cc3ccccc3O)ccc(F)c12	-21	6.3µM*	-18%	-3	-23%	0.4µM*
Cc1ccc2oc(-c3cccc(NC(=O)Cc4ccc(Cl)cc4)c3)nc2c1	.	.	-3%	.	.	2%
O=c1[nH]c(/C=C/c2ccc(Br)cc2)nc2ccccc12	85*	3%	-23%	45*	2%	-15%
CCCn1c(N)c(C(=O)CSc2nc(C)cs2)c(=O)n(C)c1=O	9	1%	0%	23*	-8%	-10%
CCCCC(=O)Nc1ccc(C(=O)OCc2cc(=O)n3ccsc3n2)cc1	.	.	4%	.	.	5%
CCOC(=O)c1sc(NC(=O)c2cc3ccccc3o2)nc1C	61*	2%	1%	40*	-1%	0%
COc1cc(SC)ccc1C(=O)Nc1ccc(C)cc1	69*	-28%	0%	36*	0%	0%
CC(=O)c1c(C)c(C)c2n1CCn1c(C)ccc1-2	-1	?	-4%	-3	5%	13µM*
Cc1cc(C(=O)NCc2cccs2)c(C)o1	-12	-12%	2%	-1	7%	22µM*
CCOC(=O)Cc1ccc(NC(=O)NC(C)c2c(-n3cccc3)sc(C)c2C)cc1 (stereo not drawn)	.	.	-1%	.	.	3%
COc1ccc(C2C=C(c3cccs3)Nc3nc(CCCO)nn32)cc1 (stereo not drawn)	93	-22%	.	15	-3%	40µM*
CCCNC(=O)c1ccccc1NC(=O)C1COc2ccccc2O1 (stereo not drawn)	-15	4%	-9%	22	0%	3%
CCc1ccc(/C(C)=N/NC(=O)CNC(=O)/C=C/c2ccco2)cc1	.	.	-7%	.	.	.
N#Cc1nc(-c2ccccc2F)oc1NCCc1ccccc1	37	-7%	-1%	41*	3%	-13%
SMILES	Shiga toxin inh	FBPA Giardia inh	TbPYK inhibitor	CHX counter	LmPK inhibitor	Sm TGR inh
O=C(Nc1ccc(N2CCOCC2)cc1N1CCOCC1)c1cccs1	-3	-7%	-1%	7	0%	0%
COc1ccc(-c2cc(-c3n[nH]c(=S)n3-c3ccccc3Cl)[nH]n2)cc1	-6	18%	?	-2	-5%	10%
Cc1ccc(C(=O)NCCc2ccc(F)cc2)s1	58*	-1%	2%	59*	1%	11%
Cc1cc(C)c(NC(=O)CCn2c(=O)c3cccn3c3ccccc32)c(C)c1	.	.	1%	.	.	-6%
Cn1cc(S(=O)(=O)N2CCCC2)cc1C(=O)NCCc1ccccc1	18	9%	-6%	11*	1%	-18%
COc1cccc(-c2ccc3c(N)c(C(=O)NC4CC4)sc3n2)c1	104*	-7%	-17%	37*	3%	-1%
CC(O)CN1CCN(CC(=O)[O-])CCN(CC(=O)[O-])CCN(CC(=O)[O-])CC1.[Gd+3] (stereo not drawn)	.	.	4%	.	.	.
